The nature of assay [1]: ovarian cancer cell viability with rucaparib, profiling panel, oncology-focused library, rucaparib conditional (AID 1508598). Particulars: patient-derived ovarian cancer cells, CellTiter-Glo viability, 144 h, stronger effect = lower value.
Assay [2] concerns the target NAD(+) hydrolase SARM1 (Homo sapiens) (UniProt Q6SZW1). Kind of assay: SARM1 TIR NADase inhibitors, cell lysate, NAD-Glo luminescence (AID 1508614;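 active = compound whose remaining NAD level is above about 45 nM, limit read from the data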;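 note: higher remaining NAD means stronger inhibition of SARM1 NADase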). The following applies: SAM-TIR HEK293T lysate NADase, at 1 µM, stronger effect = higher value.
A short description of assay [3]: viability rescue of complex I mutant cybrids, primary screen, cell-based, galactose medium, ATP luminescence (AID 1645843;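 active = z-score of at least 1.8 in each of two replicates, scored against plate mean and spread of sample wells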;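 note: positive z means more ATP and so rescue of galactose-driven cybrid death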). The following applies: complex I mutant cybrid cells, 72 h, stronger effect = higher value.
Assay [4] in a line: viability loss in pontine glioma line – cell-based, SU-DIPG-XXV, MIPE5.0, CellTiter-Glo, qHTS, dose response (AID 1347065; cut-off not given, nearly all actives have AC50 up to about 26 µM;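 note: cells exposed to compound for 48 hours before ATP readout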). The following applies: CellTiter-Glo ATP luminescence. A general note: Cellular ATP, detected with luciferase, serves as a proxy for viable cell number.
A short description of assay [5]: SU-DIPG-VI glioma cell viability, MIPE4.0 library, CellTiter-Glo luminescence, qHTS (AID 1347066; cut-off not given, nearly all actives have AC50 up to about 30 µM;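 note: cells exposed to compound for 48 hours before readout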). The following applies: CellTiter-Glo ATP luminescence.
A short description of assay [6]: JHH-DIPG-1 glioma cell viability, MIPE5.0 library, CellTiter-Glo luminescence, qHTS (AID 1347067; cut-off not given, nearly all actives have AC50 up to about 26 µM;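 note: cells exposed to compound for 48 hours before readout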). Particulars: JHH-DIPG-1 glioma viability, CellTiter-Glo ATP luminescence.
A short description of assay [7]: SU-DIPG-XXV glioma cell viability, MIPE5.0 library, qHTS (AID 1347068; cut-off not given, nearly all actives have IC50 up to about 30 µM). On the technique in general: Quantitative high-throughput screening tests each substance at several concentrations.
A short description of assay [8]: phospholipid biosynthesis inhibitors in animal cells, primary screen, cell-based, LOPAC library, screen 4 (AID 1347384; call rule not given here). The following applies: phospholipid biosynthesis inhibition screen, at 10 µM.
Assay [9] is described as follows: survival rescue of mitochondrial mutant cells in low glucose, primary screen, MELAS cybrids, Rieske KO mouse fibroblasts, CellTiter-Glo (AID 1508586;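 active = mean z-score across replicates of 1.96 or higher in either the MELAS or the Rieske mutant cell line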;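 note: z relative to plate mean and SD of compound and empty wells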).
In assay [10] the target is Mitogen-activated protein kinase 7 (Homo sapiens) (UniProt Q13164). Kind of assay: ERK5 transactivation activators in reporter cells, primary screen, cell-based, HTS (AID 1508626;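 active = luciferase signal above three times the same-plate solvent-only control wells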;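 note: luciferase driven by Gal4-ERK5 fusion binding five Gal4 sites before minimal TATA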). The following applies: HeLa Gal4-ERK5 transactivation, 18 h, at 5 µM, stronger effect = higher value.
Assay [11] can be described thus: inhibitors of Cryptococcus chitosan production, flow cytometry, Cibacron Brilliant Red staining (AID 1347148; call rule not given here;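 note: compound exposure lasted three days at 37 degrees C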). The following applies: Cryptococcus neoformans chitosan, stronger effect = lower value; at 10 µM unless noted. On the technique in general: Flow cytometry measures light scatter and fluorescence of single cells or particles in a stream.
Where [12] appears, read: MELAS cybrid survival, CellTiter-Glo 48 h, stronger effect = higher value.
Where [13] appears, read: Rieske KO mouse fibroblast survival, CellTiter-Glo 72 h.

The structures appear in SMILES notation. Where “and” joins values, the source holds several entries; their conditions need not be identical. Identical values can stand only once. Inconclusive results are not listed. Calls of active or inactive are those of the source.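 Rule for the calls, unless noted: active = normalized viability below 100% at a tested concentration; inactive = the rest.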

Chain of Mitogen-activated protein kinase 7 (Homo sapiens) (Q13164 whole entry, looked up, the tested form may be a part): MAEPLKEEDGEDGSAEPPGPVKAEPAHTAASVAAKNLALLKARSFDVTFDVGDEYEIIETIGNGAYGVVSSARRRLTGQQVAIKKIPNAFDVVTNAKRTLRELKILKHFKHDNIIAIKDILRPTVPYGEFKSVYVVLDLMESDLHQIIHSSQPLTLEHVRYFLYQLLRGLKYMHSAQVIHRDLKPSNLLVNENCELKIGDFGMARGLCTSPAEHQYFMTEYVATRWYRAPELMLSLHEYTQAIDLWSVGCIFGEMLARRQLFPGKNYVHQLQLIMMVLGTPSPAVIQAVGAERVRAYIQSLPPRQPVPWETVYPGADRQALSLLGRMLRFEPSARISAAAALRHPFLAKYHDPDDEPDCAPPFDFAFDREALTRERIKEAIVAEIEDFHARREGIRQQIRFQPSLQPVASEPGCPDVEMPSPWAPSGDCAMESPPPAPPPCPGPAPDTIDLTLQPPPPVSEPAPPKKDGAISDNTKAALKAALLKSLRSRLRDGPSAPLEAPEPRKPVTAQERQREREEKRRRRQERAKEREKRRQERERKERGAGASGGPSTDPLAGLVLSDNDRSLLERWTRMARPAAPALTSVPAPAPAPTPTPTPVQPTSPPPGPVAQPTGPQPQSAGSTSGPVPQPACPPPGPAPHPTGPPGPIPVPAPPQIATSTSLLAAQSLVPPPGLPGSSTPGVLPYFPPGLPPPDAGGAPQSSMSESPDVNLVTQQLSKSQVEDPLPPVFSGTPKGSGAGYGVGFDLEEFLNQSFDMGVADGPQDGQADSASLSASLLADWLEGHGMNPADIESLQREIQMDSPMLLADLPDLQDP
Chain of NAD(+) hydrolase SARM1 (Homo sapiens) (Q6SZW1 whole entry, looked up): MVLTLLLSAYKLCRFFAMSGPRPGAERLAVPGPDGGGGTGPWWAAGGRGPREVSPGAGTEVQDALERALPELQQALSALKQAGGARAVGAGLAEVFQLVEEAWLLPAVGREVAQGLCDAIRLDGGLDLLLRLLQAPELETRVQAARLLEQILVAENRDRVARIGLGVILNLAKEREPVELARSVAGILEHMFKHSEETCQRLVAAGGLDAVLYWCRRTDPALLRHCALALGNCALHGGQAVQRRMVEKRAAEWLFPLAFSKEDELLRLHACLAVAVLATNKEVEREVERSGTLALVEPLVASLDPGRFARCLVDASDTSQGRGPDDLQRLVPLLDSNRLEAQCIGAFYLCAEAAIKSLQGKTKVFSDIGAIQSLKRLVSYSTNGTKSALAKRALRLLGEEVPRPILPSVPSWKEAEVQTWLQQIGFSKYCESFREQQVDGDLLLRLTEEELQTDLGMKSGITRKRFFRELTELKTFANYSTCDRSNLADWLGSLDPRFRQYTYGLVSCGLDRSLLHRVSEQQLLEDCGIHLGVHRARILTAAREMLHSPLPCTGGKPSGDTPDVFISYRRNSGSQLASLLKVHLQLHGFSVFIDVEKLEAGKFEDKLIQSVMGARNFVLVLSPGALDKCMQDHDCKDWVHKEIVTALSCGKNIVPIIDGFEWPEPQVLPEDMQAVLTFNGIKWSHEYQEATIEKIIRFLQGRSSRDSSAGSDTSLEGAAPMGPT

Turning to `N#Cc1ccc(C(c2ccc(C#N)cc2)n2cncn2)cc1`, the viability (usually a read-out of living cells in per cent, often relative to untreated cells) in [1] (at 0.313 µM, OCI-C5x cells, without rucaparib) was 106% (inactive); in assay [1] (at 0.313 µM, OCI-P5x cells, with rucaparib 20 µM, 100% = cells with rucaparib alone), 104% (inactive); in [1] (at 0.313 µM, OCI-P5x cells, without rucaparib), 108% (inactive); in assay [1] (at 1.25 µM, OCI-C5x cells, with rucaparib 10 µM, 100% = cells with rucaparib alone), 107% (inactive); in [1] (at 1.25 µM, OCI-C5x cells, without rucaparib) it was 104% (inactive); in [1] (at 1.25 µM, OCI-P5x cells, with rucaparib 20 µM, 100% = cells with rucaparib alone), 108% (inactive). Further, the viability in [1] (at 1.25 µM, OCI-P5x cells, without rucaparib) is 107% (inactive); in assay [1] (at 5 µM, OCI-C5x cells, with rucaparib 10 µM, 100% = cells with rucaparib alone), 113% (inactive); in assay [1] (at 5 µM, OCI-C5x cells, without rucaparib), 128% (inactive); in [1] (at 5 µM, OCI-P5x cells, with rucaparib 20 µM, 100% = cells with rucaparib alone) it was 112% (inactive); in assay [1] (at 5 µM, OCI-P5x cells, without rucaparib), 104% (inactive). In addition, in [2], the remaining NAD was 10 nM (inactive). Besides, the z-score in assay [3] is 0.515 (inactive) and 0.315 (inactive).
For the molecule `Clc1ccc2nsnc2c1NC1=NCCN1`, the result in assay [4], in assay [5], in assay [6], in assay [7] and in [8] was inactive. Moreover, the z-score was -0.43 (inactive) and 0.0544 (inactive) and -0.148 (inactive) in assay [9] (setting [12]); 0.606 and 0.144 and -1.3 in assay [9] (setting [13]).
Take `NC[C@H](O)c1ccc(O)c(O)c1`: the outcome in assay [4], in assay [5], in assay [6], in assay [7] and in [8] was inactive. Also, the z-score was -0.303 (inactive) and 0.0574 (inactive) and -0.946 (inactive) in assay [9] (setting [12]); -0.266 and 0.00809 and -1.27 in [9] (setting [13]); -1.45 (inactive) and -1.61 (inactive) and -1.02 (inactive) in [3]. For the same molecule, the remaining NAD in assay [2] is 10 nM (inactive). Also, the luciferase signal in [10] is 60 AU (inactive).
Turning to `CN1CCC(=C2c3ccccc3CCc3sccc32)CC1`, the result in [4], in assay [5], in assay [6] and in [7] was inactive. Further, the z-score in [9] (setting [12]) is -0.441 (inactive) and -0.79 (inactive); in assay [9] (setting [13]) it was -0.11 and 0.709; in [3], -0.795 (inactive). Besides, the remaining NAD in assay [2] was 10 nM (inactive). The luciferase signal in assay [10] is 76 AU (inactive).
Turning to `COc1ccc(C2CNC(=O)C2)cc1OC1CCCC1` (stereo not drawn), the call in assay [4], in [5], in [6], in assay [7] and in assay [8] was inactive. For the same molecule, the fold fluorescence in [11] was 10.1 [at 181.6 µM] (inactive). In addition, the remaining NAD in [2] was 10 nM (inactive). Also, the luciferase signal in assay [10] is 72 AU (inactive).
With `CC(C)NCC(O)COc1ccc(CCOCC2CC2)cc1` (stereo not drawn), the outcome in [4], in assay [5], in assay [6], in assay [7] and in [8] was inactive. Also, the remaining NAD in assay [2] was 10 nM (inactive).

The values are drawn from PubChem BioAssay.
